Measured values from PMC7862700, “An all-to-all approach to the identification of sequence-specific readers for epigenetic DNA modifications on cytosine”.

Key:
Test in all cases: DAPPL (digital affinity profiling via proximity ligation, sequencing); 10 mM Tris-HCl pH 7.5, 50 mM NaCl, 1 mM DTT, 4% glycerol, room temperature, 30 min; GST-TFs on glutathione beads, 16-mer random dsDNA library, 0.1% formaldehyde crosslink after washing; high values mean tight binding
[1] = biological target: T1, FEV (Homo sapiens, UniProt Q99581 1-238); details: protein: recombinant; tags: N-terminal GST; dsDNA, one strand shown
T1 sequence: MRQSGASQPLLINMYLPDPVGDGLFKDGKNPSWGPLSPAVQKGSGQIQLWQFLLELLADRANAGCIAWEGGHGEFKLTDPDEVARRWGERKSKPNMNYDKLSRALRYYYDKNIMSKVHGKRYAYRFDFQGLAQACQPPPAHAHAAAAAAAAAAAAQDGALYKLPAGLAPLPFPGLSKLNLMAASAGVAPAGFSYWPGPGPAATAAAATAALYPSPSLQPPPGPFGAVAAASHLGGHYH
Procedure, shortened: (§1)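 Sequencing on an Illumina NextSeq500 followed washing, crosslinking with 0.1% formaldehyde, proximity ligation (BsaI/T4 ligase, 1 h, 37 °C) and PCR amplification of pools that had been incubated for 30 min at room temperature with 200 nmole of a random double-stranded 16-mer DNA library in Tris/NaCl/DTT/glycerol buffer. Each pool held DNA-barcoded human transcription factors, expressed in yeast as GST fusions and captured on glutathione beads, plus a tag-only sample. Binding signal is a hexamer's read frequency for a factor divided by its frequency in the tag-only sample.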

[2] = biological target: ETV5 (Homo sapiens, UniProt P41161 1-510); details: protein: recombinant; tags: N-terminal GST; dsDNA, one strand shown
ETV5, sequence (P41161 whole entry): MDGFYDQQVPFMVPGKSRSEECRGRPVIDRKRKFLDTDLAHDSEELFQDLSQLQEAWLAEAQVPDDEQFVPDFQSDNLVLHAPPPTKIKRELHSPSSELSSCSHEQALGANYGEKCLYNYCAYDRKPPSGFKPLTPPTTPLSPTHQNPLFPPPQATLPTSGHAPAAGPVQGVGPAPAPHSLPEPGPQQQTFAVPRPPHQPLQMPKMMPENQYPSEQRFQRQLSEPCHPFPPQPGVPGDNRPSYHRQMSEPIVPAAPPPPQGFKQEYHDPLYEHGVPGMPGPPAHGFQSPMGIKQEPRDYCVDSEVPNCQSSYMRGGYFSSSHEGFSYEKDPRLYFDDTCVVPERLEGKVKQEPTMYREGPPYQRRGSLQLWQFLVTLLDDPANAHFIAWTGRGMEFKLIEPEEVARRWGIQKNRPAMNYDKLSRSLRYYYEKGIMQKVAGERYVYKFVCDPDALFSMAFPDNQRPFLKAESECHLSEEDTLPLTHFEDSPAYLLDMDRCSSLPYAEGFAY
Procedure, shortened: as §1

[3] = biological target: HSF1 (Homo sapiens, UniProt Q00613 1-529); details: protein: recombinant; tags: N-terminal GST; chain copies: 3; dsDNA, one strand shown
HSF1, sequence (Q00613 whole entry): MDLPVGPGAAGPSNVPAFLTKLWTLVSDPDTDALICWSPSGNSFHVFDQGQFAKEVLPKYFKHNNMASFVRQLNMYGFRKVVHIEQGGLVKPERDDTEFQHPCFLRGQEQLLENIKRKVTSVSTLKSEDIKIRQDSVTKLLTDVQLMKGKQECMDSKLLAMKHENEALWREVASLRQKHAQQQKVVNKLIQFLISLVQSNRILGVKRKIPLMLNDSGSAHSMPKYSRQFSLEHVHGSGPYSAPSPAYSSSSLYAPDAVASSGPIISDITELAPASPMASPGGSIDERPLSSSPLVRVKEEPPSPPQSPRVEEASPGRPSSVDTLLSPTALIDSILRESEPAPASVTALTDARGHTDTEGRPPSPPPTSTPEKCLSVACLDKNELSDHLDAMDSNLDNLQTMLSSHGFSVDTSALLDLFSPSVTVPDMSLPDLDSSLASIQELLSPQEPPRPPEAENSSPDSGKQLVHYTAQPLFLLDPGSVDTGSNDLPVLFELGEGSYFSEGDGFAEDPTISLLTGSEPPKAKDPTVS
Procedure, shortened: as §1

[4] = biological target: T2, SPIC (Homo sapiens, UniProt Q8N5J4 1-248); details: protein: recombinant; tags: N-terminal GST; dsDNA, one strand shown
T2 sequence: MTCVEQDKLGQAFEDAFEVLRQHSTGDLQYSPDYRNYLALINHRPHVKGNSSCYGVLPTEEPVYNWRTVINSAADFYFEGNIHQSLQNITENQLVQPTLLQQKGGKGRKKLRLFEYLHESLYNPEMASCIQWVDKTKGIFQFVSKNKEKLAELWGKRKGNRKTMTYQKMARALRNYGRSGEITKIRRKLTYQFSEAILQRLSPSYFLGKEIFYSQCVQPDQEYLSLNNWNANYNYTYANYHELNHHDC
Procedure, shortened: as §1

[5] = biological target: ELF4 (Homo sapiens, UniProt Q99607 1-663); details: protein: recombinant; tags: N-terminal GST; dsDNA, one strand shown
ELF4, sequence (Q99607 whole entry): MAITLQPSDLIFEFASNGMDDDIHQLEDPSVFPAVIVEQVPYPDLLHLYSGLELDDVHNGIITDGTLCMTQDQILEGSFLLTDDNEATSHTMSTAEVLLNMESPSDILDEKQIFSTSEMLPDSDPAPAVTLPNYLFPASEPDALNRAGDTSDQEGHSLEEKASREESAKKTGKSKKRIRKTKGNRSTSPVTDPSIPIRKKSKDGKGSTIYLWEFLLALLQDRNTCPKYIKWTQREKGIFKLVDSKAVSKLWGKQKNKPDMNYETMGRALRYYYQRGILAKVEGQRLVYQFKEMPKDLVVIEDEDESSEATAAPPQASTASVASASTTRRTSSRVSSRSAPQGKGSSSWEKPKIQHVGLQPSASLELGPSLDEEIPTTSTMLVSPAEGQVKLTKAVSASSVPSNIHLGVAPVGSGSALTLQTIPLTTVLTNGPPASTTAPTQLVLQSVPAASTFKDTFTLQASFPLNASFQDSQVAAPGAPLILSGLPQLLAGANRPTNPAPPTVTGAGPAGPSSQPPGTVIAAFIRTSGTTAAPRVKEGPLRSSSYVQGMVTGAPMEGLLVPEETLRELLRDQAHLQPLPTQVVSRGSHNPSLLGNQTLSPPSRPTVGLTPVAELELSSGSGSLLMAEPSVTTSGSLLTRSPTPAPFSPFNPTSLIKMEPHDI
Procedure, shortened: as §1

[6] = biological target: T3, ELK4 (Homo sapiens, UniProt P28324-2 1-405); details: protein: recombinant; tags: N-terminal GST; dsDNA, one strand shown
T3 sequence: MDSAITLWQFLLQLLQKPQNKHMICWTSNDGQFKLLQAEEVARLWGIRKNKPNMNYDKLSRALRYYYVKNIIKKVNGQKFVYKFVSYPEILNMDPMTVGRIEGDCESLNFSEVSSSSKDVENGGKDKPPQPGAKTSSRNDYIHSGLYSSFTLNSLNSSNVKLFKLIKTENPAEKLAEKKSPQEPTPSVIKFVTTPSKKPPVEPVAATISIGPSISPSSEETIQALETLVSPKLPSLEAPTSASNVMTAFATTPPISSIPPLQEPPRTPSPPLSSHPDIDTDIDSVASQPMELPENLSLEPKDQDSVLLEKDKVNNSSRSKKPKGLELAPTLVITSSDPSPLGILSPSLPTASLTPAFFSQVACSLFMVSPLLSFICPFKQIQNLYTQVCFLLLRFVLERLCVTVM
Procedure, shortened: as §1

[7] = biological target: T4, ETV2 (Homo sapiens, UniProt O00321 1-342); details: protein: recombinant; tags: N-terminal GST; dsDNA, one strand shown
T4 sequence: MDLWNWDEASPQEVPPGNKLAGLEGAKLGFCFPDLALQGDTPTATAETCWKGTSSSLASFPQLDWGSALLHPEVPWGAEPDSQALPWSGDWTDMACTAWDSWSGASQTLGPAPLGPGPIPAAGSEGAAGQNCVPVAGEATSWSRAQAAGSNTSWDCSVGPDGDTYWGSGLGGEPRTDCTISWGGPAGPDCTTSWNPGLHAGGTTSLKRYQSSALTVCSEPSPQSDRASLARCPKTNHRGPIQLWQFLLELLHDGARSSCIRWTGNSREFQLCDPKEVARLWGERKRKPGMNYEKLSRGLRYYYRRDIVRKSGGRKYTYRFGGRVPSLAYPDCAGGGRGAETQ
Procedure, shortened: as §1

[8] = biological target: T5, ELF3 (Homo sapiens, UniProt P78545 1-371); details: protein: recombinant; tags: N-terminal GST; dsDNA, one strand shown
T5 sequence: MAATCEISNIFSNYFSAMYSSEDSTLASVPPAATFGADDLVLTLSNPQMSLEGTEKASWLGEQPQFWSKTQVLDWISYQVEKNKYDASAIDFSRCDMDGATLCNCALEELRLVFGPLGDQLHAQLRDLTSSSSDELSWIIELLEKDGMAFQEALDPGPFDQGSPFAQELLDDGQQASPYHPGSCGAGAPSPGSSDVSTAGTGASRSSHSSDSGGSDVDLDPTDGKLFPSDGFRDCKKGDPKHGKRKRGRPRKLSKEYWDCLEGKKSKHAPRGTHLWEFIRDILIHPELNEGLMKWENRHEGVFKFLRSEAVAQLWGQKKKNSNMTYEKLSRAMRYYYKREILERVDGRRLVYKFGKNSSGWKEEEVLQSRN
Procedure, shortened: as §1

[9] = biological target: CRX (Homo sapiens, UniProt O43186 1-299); details: protein: recombinant; tags: N-terminal GST; dsDNA, one strand shown
CRX, sequence (O43186 whole entry): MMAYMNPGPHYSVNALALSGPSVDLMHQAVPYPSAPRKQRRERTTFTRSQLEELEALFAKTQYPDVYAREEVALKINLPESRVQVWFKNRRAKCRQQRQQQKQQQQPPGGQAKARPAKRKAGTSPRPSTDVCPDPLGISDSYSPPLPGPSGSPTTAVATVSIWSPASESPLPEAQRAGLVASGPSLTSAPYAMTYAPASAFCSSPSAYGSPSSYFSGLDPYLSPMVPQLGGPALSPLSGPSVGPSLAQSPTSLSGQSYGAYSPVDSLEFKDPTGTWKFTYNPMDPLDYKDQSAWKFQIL
Procedure, shortened: as §1

[10] = biological target: ETV1 (Homo sapiens, UniProt P50549 1-477); details: protein: recombinant; tags: N-terminal GST; dsDNA, one strand shown
ETV1, sequence (P50549 whole entry): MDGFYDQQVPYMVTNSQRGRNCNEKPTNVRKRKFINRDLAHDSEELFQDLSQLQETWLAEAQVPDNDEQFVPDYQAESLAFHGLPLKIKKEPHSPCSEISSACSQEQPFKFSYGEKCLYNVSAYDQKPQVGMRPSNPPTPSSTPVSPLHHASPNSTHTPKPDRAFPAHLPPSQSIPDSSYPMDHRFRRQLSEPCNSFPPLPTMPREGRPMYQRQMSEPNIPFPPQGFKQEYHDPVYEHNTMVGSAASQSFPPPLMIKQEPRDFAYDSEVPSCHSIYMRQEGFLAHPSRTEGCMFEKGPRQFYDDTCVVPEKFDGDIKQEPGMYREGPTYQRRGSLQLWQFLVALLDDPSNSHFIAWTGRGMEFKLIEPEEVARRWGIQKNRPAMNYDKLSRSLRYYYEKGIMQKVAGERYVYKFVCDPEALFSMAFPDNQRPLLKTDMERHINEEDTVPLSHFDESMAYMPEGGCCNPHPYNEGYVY
Procedure, shortened: as §1

AAGGAT
binding signal [1]: 1.1 fold enrichment (6-mer frequency, TF over GST control) | binding signal [2]: 1.17 fold enrichment (6-mer frequency, TF over GST control) | binding signal [3]: 1.5 fold enrichment (6-mer frequency, TF over GST control) | binding signal [4]: 1.09 fold enrichment (6-mer frequency, TF over GST control) | binding signal [5]: 1.13 fold enrichment (6-mer frequency, TF over GST control) | binding signal [6]: 1.08 fold enrichment (6-mer frequency, TF over GST control) | binding signal [7]: 1.24 fold enrichment (6-mer frequency, TF over GST control) | binding signal [8]: 1.13 fold enrichment (6-mer frequency, TF over GST control) | binding signal [9]: 1.97 fold enrichment (6-mer frequency, TF over GST control) | binding signal [10]: 1.12 fold enrichment (6-mer frequency, TF over GST control)

TGCCTC
binding signal [1]: 1.32 fold enrichment (6-mer frequency, TF over GST control) | binding signal [2]: 1.37 fold enrichment (6-mer frequency, TF over GST control) | binding signal [3]: 1.14 fold enrichment (6-mer frequency, TF over GST control) | binding signal [4]: 1.4 fold enrichment (6-mer frequency, TF over GST control) | binding signal [5]: 1.34 fold enrichment (6-mer frequency, TF over GST control) | binding signal [6]: 1.28 fold enrichment (6-mer frequency, TF over GST control) | binding signal [7]: 1.3 fold enrichment (6-mer frequency, TF over GST control) | binding signal [8]: 1.52 fold enrichment (6-mer frequency, TF over GST control) | binding signal [9]: 1.06 fold enrichment (6-mer frequency, TF over GST control) | binding signal [10]: 1.24 fold enrichment (6-mer frequency, TF over GST control)

CGTAAT
binding signal [1]: 1.19 fold enrichment (6-mer frequency, TF over GST control) | binding signal [2]: 1.21 fold enrichment (6-mer frequency, TF over GST control) | binding signal [3]: 1.5 fold enrichment (6-mer frequency, TF over GST control) | binding signal [4]: 1.14 fold enrichment (6-mer frequency, TF over GST control) | binding signal [5]: 1.22 fold enrichment (6-mer frequency, TF over GST control) | binding signal [6]: 1.17 fold enrichment (6-mer frequency, TF over GST control) | binding signal [7]: 1.17 fold enrichment (6-mer frequency, TF over GST control) | binding signal [8]: 1.29 fold enrichment (6-mer frequency, TF over GST control) | binding signal [9]: 1.94 fold enrichment (6-mer frequency, TF over GST control) | binding signal [10]: 1.24 fold enrichment (6-mer frequency, TF over GST control)

CGTACT
binding signal [1]: 1.17 fold enrichment (6-mer frequency, TF over GST control) | binding signal [2]: 1.22 fold enrichment (6-mer frequency, TF over GST control) | binding signal [3]: 1.05 fold enrichment (6-mer frequency, TF over GST control) | binding signal [4]: 1.12 fold enrichment (6-mer frequency, TF over GST control) | binding signal [5]: 1.25 fold enrichment (6-mer frequency, TF over GST control) | binding signal [6]: 1.22 fold enrichment (6-mer frequency, TF over GST control) | binding signal [7]: 1.35 fold enrichment (6-mer frequency, TF over GST control) | binding signal [8]: 1.15 fold enrichment (6-mer frequency, TF over GST control) | binding signal [9]: 1.07 fold enrichment (6-mer frequency, TF over GST control) | binding signal [10]: 1.34 fold enrichment (6-mer frequency, TF over GST control)

TCGTCT
binding signal [1]: 1.3 fold enrichment (6-mer frequency, TF over GST control) | binding signal [2]: 1.33 fold enrichment (6-mer frequency, TF over GST control) | binding signal [3]: 1.46 fold enrichment (6-mer frequency, TF over GST control) | binding signal [4]: 1.27 fold enrichment (6-mer frequency, TF over GST control) | binding signal [5]: 1.35 fold enrichment (6-mer frequency, TF over GST control) | binding signal [6]: 1.32 fold enrichment (6-mer frequency, TF over GST control) | binding signal [7]: 1.36 fold enrichment (6-mer frequency, TF over GST control) | binding signal [8]: 1.52 fold enrichment (6-mer frequency, TF over GST control) | binding signal [9]: 1.37 fold enrichment (6-mer frequency, TF over GST control) | binding signal [10]: 1.41 fold enrichment (6-mer frequency, TF over GST control)

TAAGTA
binding signal [1]: 1.16 fold enrichment (6-mer frequency, TF over GST control) | binding signal [2]: 1.18 fold enrichment (6-mer frequency, TF over GST control) | binding signal [3]: 1.76 fold enrichment (6-mer frequency, TF over GST control) | binding signal [4]: 1.25 fold enrichment (6-mer frequency, TF over GST control) | binding signal [5]: 1.24 fold enrichment (6-mer frequency, TF over GST control) | binding signal [6]: 1.18 fold enrichment (6-mer frequency, TF over GST control) | binding signal [7]: 1.38 fold enrichment (6-mer frequency, TF over GST control) | binding signal [8]: 1.36 fold enrichment (6-mer frequency, TF over GST control) | binding signal [9]: 2.63 fold enrichment (6-mer frequency, TF over GST control) | binding signal [10]: 1.29 fold enrichment (6-mer frequency, TF over GST control)

TATCTT
binding signal [1]: 1.33 fold enrichment (6-mer frequency, TF over GST control) | binding signal [2]: 1.22 fold enrichment (6-mer frequency, TF over GST control) | binding signal [3]: 1.48 fold enrichment (6-mer frequency, TF over GST control) | binding signal [4]: 1.27 fold enrichment (6-mer frequency, TF over GST control) | binding signal [5]: 1.24 fold enrichment (6-mer frequency, TF over GST control) | binding signal [6]: 1.38 fold enrichment (6-mer frequency, TF over GST control) | binding signal [7]: 1.53 fold enrichment (6-mer frequency, TF over GST control) | binding signal [8]: 1.34 fold enrichment (6-mer frequency, TF over GST control) | binding signal [9]: 1.91 fold enrichment (6-mer frequency, TF over GST control) | binding signal [10]: 1.22 fold enrichment (6-mer frequency, TF over GST control)
